TRPV1 agonist: human TRPV1 agonism. Q8NER1. TRPV1-expressing cells, Fluo-8 calcium influx, agonist mode. activation, % at 8.33 µM. hit rate 0.19% among 320,000. AID 540275; in the data active = activation above about 80%; inconclusive = between about 30% and that limit
Target sequence (Q8NER1 whole entry, looked up): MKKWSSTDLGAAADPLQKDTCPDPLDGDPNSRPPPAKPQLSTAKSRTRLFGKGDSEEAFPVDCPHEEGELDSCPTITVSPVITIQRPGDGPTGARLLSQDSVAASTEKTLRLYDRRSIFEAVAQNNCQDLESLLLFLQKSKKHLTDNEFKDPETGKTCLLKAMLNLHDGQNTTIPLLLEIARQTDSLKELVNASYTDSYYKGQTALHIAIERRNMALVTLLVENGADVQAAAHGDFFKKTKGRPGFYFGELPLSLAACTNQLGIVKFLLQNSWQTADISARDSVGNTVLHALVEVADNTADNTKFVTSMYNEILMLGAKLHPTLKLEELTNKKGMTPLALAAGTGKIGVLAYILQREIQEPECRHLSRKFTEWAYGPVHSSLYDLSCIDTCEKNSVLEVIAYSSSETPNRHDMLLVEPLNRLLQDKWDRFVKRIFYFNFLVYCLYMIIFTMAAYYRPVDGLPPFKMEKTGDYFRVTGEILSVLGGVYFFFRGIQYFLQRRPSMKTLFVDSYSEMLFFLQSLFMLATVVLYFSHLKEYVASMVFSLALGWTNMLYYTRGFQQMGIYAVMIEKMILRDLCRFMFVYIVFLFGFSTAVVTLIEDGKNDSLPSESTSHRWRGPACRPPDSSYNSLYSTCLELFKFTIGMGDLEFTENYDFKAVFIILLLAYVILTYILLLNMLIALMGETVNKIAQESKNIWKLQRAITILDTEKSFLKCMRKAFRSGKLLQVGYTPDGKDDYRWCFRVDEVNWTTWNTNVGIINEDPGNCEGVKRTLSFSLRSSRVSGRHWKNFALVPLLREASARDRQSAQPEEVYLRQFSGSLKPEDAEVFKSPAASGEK
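Fluo-8 calcium influx in TRPV1-expressing cells, kinetic read (ex 480/em 520 nm). Compound added and read 3 min for agonist activity, followed by capsaicin at EC20 final and 2 min further read for enhancement.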
D1 antagonist: blocks dopamine activation of the human D1 receptor; HEK293 TREx D1 cells, calcium flux, dopamine EC80; active compounds read low; activity change, negative = inhibition, % at 10 µM; hit rate 3.2% among 360,000; in the data active = activity change below about -30%
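Kinetic fluorescence of a calcium dye serves as the read-out. D1-expressing Hek293 Trex cells, induced overnight at 30 C, are exposed to compound for 180 s before an EC80 dopamine addition, then read 180 s further.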
D1 potentiator: enhances dopamine response at the human D1 receptor; potentiation, % at 10 µM; HEK293 TREx D1 cells, calcium flux, dopamine EC20 potentiation; P21728; hit rate 0.036% among 360,000; AID 504651; in the data active = potentiation above about 30%
D1 agonist: activates the human D1 dopamine receptor. HEK293 T-REx D1 cells, calcium flux, agonist mode. activation, % at 2 µM. hit rate 1% among 360,000. AID 504660; in the data active = activation above about 30%
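Inducible HEK293 T-REx D1 cells, force-coupled to calcium signalling, were plated at 4000 cells/well with tetracycline and held overnight at 30 C. After no-wash calcium dye loading, compound-evoked calcium rise over 180 s flagged agonists.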
TRPV1 PAM: human TRPV1 potentiation; potentiation, % at 8.33 µM; Q8NER1; hit rate 0.02% among 320,000; TRPV1-expressing cells, Fluo-8 calcium influx, capsaicin EC20 potentiation; in the data active = potentiation above about 80%; inconclusive = between about 30% and that limit
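Cells expressing TRPV1 were dye-loaded with Fluo-8 and read kinetically: 10 s baseline, 3 min after compound (agonist portion), then 2 min after EC20 capsaicin (allosteric enhancer portion). Calcium-bound dye fluorescence at 480/520 nm.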
A number is an active result; i = inactive; ? = inconclusive; nt = no result given; ! = not active in a repeat. Most compounds without a hit are left out; they make up all but 4.2% or so of the library.

SMILES | TRPV1 agonist | D1 antagonist | D1 potentiator | D1 agonist | TRPV1 PAM
CCc1ccc(NC(=O)CN2C(=O)C3CCCN3c3ccc(S(=O)(=O)N(CC)CC)cc32)cc1 (stereo not given) | nt | i | i | i | nt
Cc1sc2ncn(CC(=O)N3CCN(c4ccccc4F)CC3)c(=O)c2c1S(=O)(=O)N1CCN(c2ncccn2)CC1 | nt | i | i | i | nt
O=C(Nc1ccccc1C(=O)OCc1cc(=O)n2c3c(sc2n1)CCCC3)c1ccc(F)cc1 | nt | i | i | i | nt
O=C(Nc1cccc([N+](=O)[O-])c1)c1ccc(-c2ccccc2)cc1 | 86.9 | -59.2 | i | i | i
CC(CNC(=O)Cn1ncc2c3ccccc3n(Cc3cccc(Cl)c3)c2c1=O)c1ccccc1 (stereo not given) | nt | i | i | i | nt
CCc1ccccc1N(CC)C(=O)Cn1nc(Cc2ccncc2)c2ccccc2c1=O | nt | i | i | i | nt
COc1ccc(NC(=O)c2cc([N+](=O)[O-])ccc2O)cc1 | i | -30.6 | i | i | i
COC(=O)c1cc(NC(=O)Nc2cc(OC)ccc2OC)cc(C(=O)OC)c1 | i | i | i | i | i
COc1ccccc1C(=O)Nc1cc(-c2cccc(Br)c2)nn1-c1ccccc1 | nt | i | i | i | nt
C/C=C(/C)C(=O)O[C@@H]1c2cc3c(c(OC)c2-c2c(cc(OC)c(OC)c2OC)[C@@H](OC(C)=O)[C@@H](C)[C@H]1C)OCO3 | i | -62 | i | i | i
Cc1ccc(NC(=O)Cn2nnc3ccccc3c2=O)cc1C | i | -40 | i | i | i
CCC1CCC(C(=O)NC(C(=O)NCCN(CC(C)C)CC(C)C)C(C)C)CC1 (stereo not given) | nt | i | i | i | nt
Fc1ccc(F)c(CNc2ncnc3cc(Cl)ccc23)c1 | i | -30.5 | i | i | i
O=C(Nc1ccc(CN2CCOCC2)cc1)c1ccco1 | i | -35 | i | i | i
Cc1ccc(-n2nnnc2CNC(=O)C(C)C)cc1C | nt | i | i | i | nt
CC(O)[C@H]1CC[C@H]2[C@@H]3CC[C@H]4C[C@H](O)CC[C@]4(C)[C@H]3[C@H](O)C[C@]12C (stereo not given in full) | i | -50 | i | 72 | i
COc1ccc2c(c1)c1c(c(=O)n(Cc3ccccc3)c(=O)n1CC(=O)Nc1ccccc1F)n2C | nt | i | i | i | nt
O=C(COC(=O)c1ncc(Cl)c(Cl)c1Cl)NC1CCCCCC1 | ? | -44 | i | i | i
Cn1c2c(c(=O)n(C)c1=O)C(c1ccccc1OC(F)F)C1=C(CCCC1=O)N2 (stereo not given) | i | -36.4 | i | i | i
O=C(CSc1ccc2nc(-c3ccccc3)cn2n1)Nc1ccccc1 | nt | i | i | i | nt
O=C(N/N=C(\c1ccccc1)c1cccnc1)c1cccc(F)c1 | ? | -41 | i | i | i
CSc1ccc(/C=C/c2nc3ccccc3n2S(=O)(=O)c2cccc(Cl)c2)cc1 | nt | i | i | i | nt
Cc1ccc(CNC(=O)C2CCC(CNS(=O)(=O)c3cccc4cccnc34)CC2)cc1 (stereo not given) | i | i | i | i | i
CCC1CN(C(=O)N2CCC(C(=O)NCCCc3ccccc3)CC2)c2ccccc2O1 (stereo not given) | nt | i | i | i | nt
CCCc1nc(C(C)(C)O)c(C(=O)O)n1Cc1ccc(-c2ccccc2-c2nn[nH]n2)cc1 | i | -43 | i | i | i
SMILES | TRPV1 agonist | D1 antagonist | D1 potentiator | D1 agonist | TRPV1 PAM
N#C/C(=C(/O)COc1ccccc1)c1nc2ccccc2s1 | i | -42 | i | i | i
CCOC(=O)c1c(-c2ccccc2)oc2ccc(OCC(O)CNCCN(C)C)cc12 (stereo not given) | i | -48 | i | 45 | i
Cc1cc2oc(C(=O)NCc3ccncc3)c(C)c2cc1C | i | -36 | i | i | i
Cc1ccc(-n2nc(CO)c(C(=O)NCc3ccccn3)n2)cc1C | nt | i | i | i | nt
O=[N+]([O-])c1cccc(-c2csc(Nc3ccccc3)n2)c1 | i | -30.4 | i | i | i
Cc1ccc(SCc2nc(-c3ccc(C(=O)NCC(C)c4ccccc4)cc3)oc2C)cc1 (stereo not given) | nt | i | i | 30.4 | nt
O=C(CSc1nccn1Cc1ccc(Cl)cc1)Nc1ccc2c(c1)OCCO2 | nt | -30.9 | i | i | nt
CC(=O)c1ccc(N2CCN(C(=O)CCc3nnc4n(C)c(=O)c5sccc5n34)CC2)cc1 | nt | i | i | i | nt
O=C(Nc1ccc(Br)cc1F)c1ccc2nsnc2c1 | ? | -33 | i | i | i
CC(C)CCC(CCNCc1ccccn1)c1ccc2c(c1)OCO2 (stereo not given) | ? | i | i | 30 | i
COc1cc(/C=C(\C#N)c2nc3c(s2)CCCC3)ccc1O | i | i | i | 59.7 | i
CCCn1c(/C=C/c2ccccc2)nc2ccccc21 | ? | -35! | i | i | i
CCOc1cc(/C=C2\CCCc3c2nc2ccccc2c3C(=O)O)ccc1OC | 81 | i | i | 411 | i
CC(/C=N/NC(=O)c1n[nH]c2c1CCC2)=C\c1ccccc1 | i | -78.9 | i | i | i
O=[N+]([O-])c1ccc(S(=O)(=O)Nc2nnc(C(F)(F)F)s2)cc1 | i | -52 | i | i | i
N#C/C(=C\c1ccc(Sc2ccccc2)o1)c1nc2ccccc2[nH]1 | ? | i | i | i | i
Cc1ccc(C)c(N2CCN(S(=O)(=O)c3ccc(C(=O)N(C)C)s3)CC2)c1 | nt | i | i | i | nt
CC(C)CNc1nc(Oc2ccc(=O)n(C)n2)nc(N2CCOCC2)n1 | i | -43 | i | i | i
COc1ccc(S(N)(=O)=O)cc1C(=O)OCCCOC(=O)c1cc(S(N)(=O)=O)ccc1OC | i | i | i | i | i
CCc1cnc2c(c1SCC(=O)NCc1ccccc1)c(=O)n(C)c(=O)n2C | nt | nt | i | i | nt
CN(Cc1ccccc1)S(=O)(=O)c1ccc2[nH]c(=O)oc2c1 | i | -38 | i | i | i
C#CCOCCOCCOCCNc1nc(N2CCN(C(=O)CCCCCCCCCCNC(=O)Cn3cc(CCCCCN)nn3)CC2)nc(N2CCN(C(=O)CCCCCCCCCCNC(=O)[C@@H](CCSC)n3cc(CCO)nn3)CC2)n1 | i | i | i | i | i
CC(OC(=O)c1ccccc1C(=O)N(C)C1CCCCC1)C(=O)NC1(C#N)CCCCC1 (stereo not given) | i | i | i | i | i
Cc1ccccc1N=C1NC(=O)C(CO)(CO)S1 | i | -36 | i | i | i
CCOC(=O)c1c(C)[nH]c(C)c1S(=O)(=O)NCC(=O)N1CCN(c2ccccc2OC)CC1 | nt | i | i | i | nt
SMILES | TRPV1 agonist | D1 antagonist | D1 potentiator | D1 agonist | TRPV1 PAM
C=CCc1cc(Cl)ccc1OC(=O)Nc1cccc(Cl)c1 | i | -55.2 | i | i | i
COc1ccccc1C(=O)N1c2ccccc2C(C)(c2ccc(Cl)cc2)CC1(C)C (stereo not given) | nt | i | i | i | nt
Cc1[nH]c2ccccc2c1/C=N/n1cnnc1 | i | i | i | i | i
CN(CC(=O)NCc1ccc(Cl)cc1)S(=O)(=O)c1ccc2c(c1)c(=O)n(C)c(=O)n2C | nt | -43.8 | i | i | nt
Cc1cccn2c(=O)c(/C=C(\C#N)c3nc4ccccc4n3C)c(Oc3ccc(Cl)cc3)nc12 | nt | i | i | i | nt
CCN(CC)C(=O)c1ccc(COc2ccc(Cl)c(C)c2)o1 | i | -30.6 | i | i | i

From PubChem
